E coli Lon inh = E. coli protease La inhibition. purified E. coli Lon protease, fluorescence polarization. inhibition, % at 7.94 µM. AID 602123. 0.42% of 360,000 active; in the data active means inhibition above about 13%, passing the limit was not always enough
MCL1-BIM inh = inhibitors of human MCL1 binding to BIM-BH3 peptide | inhibition, % at 10.9 µM | 0.68% of 320,000 active | Q07820 | AID 2057 | GST-MCL1 / FITC-Bim-BH3 fluorescence polarization;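 active means inhibition above the mean inhibition of all tested compounds plus 3 SD, set per campaign, cut at about 40% in these data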;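 further: higher means more loss of mP so more displacement of Bim peptide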
Bcl-xL primary = blocks human Bcl-xL binding to Bim BH3 peptide; Q07817; GST-Bcl-xL / FITC-Bim BH3 peptide fluorescence polarization; inhibition, % at 10.9 µM; 0.7% of 320,000 active; AID 2129;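 active means inhibition above the mean of all tested compounds plus 3 SD, cutoff set per campaign, cut at about 30% in these data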;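 further: inhibitors lower millipolarization by displacing the labeled peptide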
EBV gp42 inh = inhibitors of Epstein-Barr virus glycoprotein 42 | Fluorescence polarization binding assay, mP read-out | inhibition, % (tested at 21.74 µM) | 0.42% of 220,000 active | AID 1085; in the data active means inhibition above about 50%
GLD-1 TGE inh = GLD-1-TGE RNA interaction inhibition (C. elegans). AID 2280. inhibition, % at 5.96 µM. Q17339. purified GLD-1 + fluorescein TGE RNA, fluorescence polarization. 0.44% of 320,000 active;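 active means percent inhibition above a per-plate cutoff, the plate mean of test compounds plus 3 SD, cut at about 30% in these data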
MEX-5 binding = C. elegans MEX-5 TCR-2 RNA binding activity; Q9XUB2; MEX-5/FITC-TCR2 RNA binding, fluorescence polarization; stronger effect = lower value; activity score (negative = inhibition of binding), % at 10 µM; 0.38% of 300,000 active; AID 1832;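 active means inhibition past about -25% in most replicates, and total fluorescence under double the plate's negative control median, limit read from the data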
E coli Lon conf = E. coli Lon inhibition confirmation. shares compounds with E coli Lon inh. purified E. coli Lon, fluorescence polarization. inhibition, % at 7.94 µM. 31% of 1,400 active; in the data active means inhibition above about 16%
Numbers stand for hits; . = inactive; ? = inconclusive; / = no result given; + = active, no number. Rows were chosen to be rich in hits. Some 1.5% of all compounds tested hit in one or more screens of this group.

SMILES	E coli Lon inh	MCL1-BIM inh	Bcl-xL primary	EBV gp42 inh	GLD-1 TGE inh	MEX-5 binding	E coli Lon conf
CCOC(=O)C(=O)N(CC)C1CCS(=O)(=O)C1 (centres undefined)	17	.	.	.	.	/	.
O=C(c1sc2cccc(Cl)c2c1Cl)N1CCN(CCc2ccccn2)CC1	.	.	.	/	.	.	/
COC(=O)[C@H](C)NC(=O)NCCC1=CCCCC1	24	.	.	.	.	.	.
Cc1onc(-c2c(Cl)cccc2Cl)c1C(=O)N=C(N)N1CCCC1	33	.	.	.	.	.	.
COc1ccccc1C(=O)Nc1ccnn1C1CCN(C)CC1	.	.	.	/	.	/	/
Brc1ccc(C2=CC(c3ccco3)n3nnnc3N2)cc1 (centres undefined)	.	.	.	.	.	.	/
O=C(COC(=O)CNS(=O)(=O)c1c(F)cccc1F)NC(=O)NC1CCCCC1	27	.	.	/	.	/	.
Clc1ccc(N2O[C@H]3C=C[C@@H]2C3)nc1	61.0	/	/	/	/	/	128.8
CCN1C(=O)c2ccc(C(=O)Nc3ccc4c(c3)OCO4)cc2C1=O	.	.	.	/	.	.	/
COC(=O)COc1ccc2c(-c3ccc(OC)cc3)cc(=O)oc2c1	.	.	.	.	.	.	/
Cc1c(Cl)cccc1Nc1nc(NCCO)c2ccccc2n1	.	.	.	/	.	.	/
Cc1noc(C)c1C(=O)N1CCC1(C)C(=O)NS(=O)(=O)c1cccc(Cl)c1 (centres undefined)	.	/	/	/	/	/	/
COc1ccc2[nH]c(=O)c(CN(CCc3ccccc3)C(C)=O)cc2c1	.	.	.	.	.	.	/
COc1ccc(/C=C/C(=O)OCC(=O)N2c3ccccc3CC2C)c(OC)c1 (centres undefined)	14	/	/	/	/	/	.
CC1(C)CC=C(NNC(=O)c2cccnc2)C(=O)C1	20.7	.	.	.	67.1	.	.
COc1ccc(S(=O)(=O)c2c(O)c3ccc(C(=O)Nc4ccccc4Cl)cc3[nH]c2=O)cc1	24.8	.	.	/	.	.	.
CCOC(=O)c1cc(OC)c2cccc(CN3CCC(C)(C(=O)NCCOC)C3)c2c1 (centres undefined)	96.8	/	/	/	/	/	45.6
O=C(Cn1nc(-c2ccc(Cl)cc2)c2ccccc2c1=O)Nc1cccnc1	18	.	.	.	.	.	.
CCC1=NN2C(=N)/C(=C/c3c(C)nn(-c4ccccc4)c3Cl)C(=O)N=C2S1	.	.	.	.	.	.	/
CCc1ccc[n+](-c2[nH]c(=O)sc2/C=N/N=C(\N)[O-])c1	.	.	.	.	.	.	/
CCOC(=O)Cc1cc(=O)n(-c2nc3ccccc3s2)[nH]1	.	.	.	.	.	.	/
CCCC(=O)NC(c1ccc(OC)c(OC)c1)c1cc(Cl)c2cccnc2c1O (centres undefined)	17	.	.	.	.	.	48
Cc1ccc(S(=O)(=O)N(CC(=O)NC2CCCC2)c2cccc(C)c2)cc1	.	.	.	.	.	.	/
O=C1c2ccccc2-c2onc3ccc(N4CCCC4)c1c23	159.7	/	/	.	/	?	.
Cc1ccc(N2C=Nc3ccc(C)c4nc(C)cc2c34)cc1	18	.	.	.	.	.	.
SMILES	E coli Lon inh	MCL1-BIM inh	Bcl-xL primary	EBV gp42 inh	GLD-1 TGE inh	MEX-5 binding	E coli Lon conf
CC(=O)CC(C)(C)NC(C)=S	.	.	.	.	.	.	/
NNC(=O)CCn1c2ccccc2c2ccccc21	21	.	.	.	.	.	.
O=C1/C(=C/c2cccnc2)SC(=S)N1Cc1ccco1	.	/	/	/	/	/	/
O=C1N=c2ccccc2=C1c1[nH]c(=S)[nH]c1O	.	.	.	.	.	.	/
COC(=O)C1=C(C)NC(C)=C(C(=O)OCC2CCCO2)C1c1cccc(Cl)c1 (centres undefined)	22	.	.	/	.	.	.
CCOC(=O)C1(C)CCCN1C(=O)c1ccccc1F (centres undefined)	.	/	/	/	/	/	/
COc1ccc(/C=N\NC(=O)c2sccc2C)cc1Cn1nc(C)cc1C	.	.	.	/	.	.	/
C/C(=N\NC(=S)NCCc1ccccc1)c1cccs1	101	.	.	.	.	.	57
O=C1NC[C@@H](CCCCN2CCN(CCc3ccccc3)C(=O)C2=O)N(CC2CCCCC2)C1=O	.	/	/	/	/	/	/

From PubChem
